Results filed as inconclusive are left out. Active and inactive are the calls of the source. Unless noted, calls come from the whole dose curve; as a rule, active = well fitted curve in either direction with a large enough effect (not every such curve was filed as active); inconclusive = small, poorly fitted or top-dose-only effect, or another doubt; inactive = flat fitted curve, though single readings scatter.
How the values were obtained:
[1] = biological target: Lysosomal acid glucosylceramidase (Homo sapiens) (UniProt P04062); assay: Glucocerebrosidase-p2 (AID 348; in the data active = potency below about 10 µM; note: potency is the fitted concentration of half-maximal effect); settings: purified GBA, blue fluorogenic substrate, 40 min
Chain of Lysosomal acid glucosylceramidase (Homo sapiens) (P04062 whole entry, looked up): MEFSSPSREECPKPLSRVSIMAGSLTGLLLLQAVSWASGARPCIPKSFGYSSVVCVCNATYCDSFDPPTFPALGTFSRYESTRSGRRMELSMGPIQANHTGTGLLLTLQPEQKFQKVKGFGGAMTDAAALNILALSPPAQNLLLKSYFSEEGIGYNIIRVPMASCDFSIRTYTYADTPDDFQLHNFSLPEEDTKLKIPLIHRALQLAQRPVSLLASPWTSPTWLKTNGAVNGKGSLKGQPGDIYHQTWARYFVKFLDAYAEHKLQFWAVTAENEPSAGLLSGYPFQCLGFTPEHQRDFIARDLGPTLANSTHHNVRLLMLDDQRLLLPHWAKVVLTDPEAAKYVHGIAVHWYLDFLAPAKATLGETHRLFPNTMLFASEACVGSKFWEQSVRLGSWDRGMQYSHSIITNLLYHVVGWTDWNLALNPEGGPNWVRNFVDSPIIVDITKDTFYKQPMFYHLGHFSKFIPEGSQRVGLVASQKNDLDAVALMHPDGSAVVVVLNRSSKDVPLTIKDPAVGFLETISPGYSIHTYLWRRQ
Outline: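 Compounds titrated from 0.6 nM upwards against 0.2 nM enzyme in pH 5.9 citric acid/KH2PO4, taurocholate, tween-20; blue fluorogenic substrate 80 uM, 40 min room temperature, stopped and read Ex 365/Em 440 for AC50.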

[2] = AP1 Signaling Pathway (AID 357); settings: ME-180 AP-1-bla reporter, EGF-induced, beta-lactamase ratio, 5 h; at 7.69 µM (top of the series) unless noted; note: % is set by controls: 0 for no effect and ±100 for the full control effect
Outline: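 ME-180 cells with beta-lactamase reporter under AP-1 response element, stimulated with EC50 EGF; compounds tested in titration series, 5 h at 37 °C. CCF4 substrate added 2.5 h at room temperature; 460/530 nm emission ratio gave %activity and AC50.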

[3] = biological target: Cytochrome P450 1A2 (Homo sapiens) (UniProt P05177); assay: p450-cyp1a2 (AID 410; calls by dose curve;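 note: -100% = full effect of reference inhibitor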); settings: recombinant CYP1A2, luciferin-ME demethylation, luminescence; series mostly up to 57 µM
Chain of Cytochrome P450 1A2 (Homo sapiens) (P05177 whole entry, looked up): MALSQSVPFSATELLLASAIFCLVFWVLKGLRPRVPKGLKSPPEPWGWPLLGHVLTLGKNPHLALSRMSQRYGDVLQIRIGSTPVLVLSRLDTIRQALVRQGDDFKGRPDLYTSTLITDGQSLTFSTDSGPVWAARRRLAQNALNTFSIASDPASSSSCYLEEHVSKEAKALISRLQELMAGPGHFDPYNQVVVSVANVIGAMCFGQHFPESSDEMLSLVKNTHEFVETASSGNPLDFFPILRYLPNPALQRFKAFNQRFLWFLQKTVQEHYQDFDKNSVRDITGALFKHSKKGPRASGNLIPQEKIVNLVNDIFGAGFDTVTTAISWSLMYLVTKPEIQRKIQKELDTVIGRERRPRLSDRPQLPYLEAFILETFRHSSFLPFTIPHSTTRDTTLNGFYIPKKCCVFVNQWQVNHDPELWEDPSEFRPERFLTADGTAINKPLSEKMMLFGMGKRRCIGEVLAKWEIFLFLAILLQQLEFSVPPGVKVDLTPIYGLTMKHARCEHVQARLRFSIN
Outline: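 Human CYP1A2 (20nM) demethylated Luciferin-ME at its Km (100uM) in 100mM KPO4. After 10 min compound preincubation, NADPH regeneration ran the reaction 60 min at room temperature. Luciferin was read by luminescence, normalized to 57 uM furafylline.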

[4] = NFAT Signaling Pathway (AID 444); settings: Jurkat NFAT-bla M1, carbachol, beta-lactamase ratio, 5 h; at 7.69 µM (top of the series) unless noted;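 note: carbachol stimulus at about its EC50 of 1 µM final; % is set by controls: 0 for no effect and ±100 for the full control effect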
Outline: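 Read-out: CCF4 FRET ratio (460 nm/530 nm) after 1 h RT dye loading, used for %activity and AC50 from titration series. Cells: Jurkat NFAT-β-lactamase/M1 line, treated with compound plus 1 uM carbachol for 5 h, 37 °C.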

[5] = Stat Signaling Pathway (AID 446); settings: ME-180 (cervical carcinoma) SIE beta-lactamase reporter, IL-6 stimulated, 5 h; at 7.69 µM (top of the series) unless noted;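 note: ME-180 cervical cancer cells given 40 pM IL-6 alongside compound; SIE-controlled beta-lactamase reporter measured as 460/530 nm FRET emission ratio; % is set by controls: 0 for no effect and ±100 for the full control effect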
Outline: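 IL-6/STAT signaling read in ME-180 cells via an SIE beta-lactamase reporter. Stimulus was 40 pM IL-6 (its AC50) for 5 hrs, so both activation and inhibition register.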

[6] = biological target: Glucocorticoid receptor (Homo sapiens) (UniProt P04150); assay: GR-EFC Redistribution (AID 451; calls by dose curve; note: potency is the fitted concentration of half-maximal effect); settings: CHO-K1 GR-EFC translocation, beta-gal luminescence, 2 h
Chain of Glucocorticoid receptor (Homo sapiens) (P04150 whole entry, looked up, the tested form may be a part): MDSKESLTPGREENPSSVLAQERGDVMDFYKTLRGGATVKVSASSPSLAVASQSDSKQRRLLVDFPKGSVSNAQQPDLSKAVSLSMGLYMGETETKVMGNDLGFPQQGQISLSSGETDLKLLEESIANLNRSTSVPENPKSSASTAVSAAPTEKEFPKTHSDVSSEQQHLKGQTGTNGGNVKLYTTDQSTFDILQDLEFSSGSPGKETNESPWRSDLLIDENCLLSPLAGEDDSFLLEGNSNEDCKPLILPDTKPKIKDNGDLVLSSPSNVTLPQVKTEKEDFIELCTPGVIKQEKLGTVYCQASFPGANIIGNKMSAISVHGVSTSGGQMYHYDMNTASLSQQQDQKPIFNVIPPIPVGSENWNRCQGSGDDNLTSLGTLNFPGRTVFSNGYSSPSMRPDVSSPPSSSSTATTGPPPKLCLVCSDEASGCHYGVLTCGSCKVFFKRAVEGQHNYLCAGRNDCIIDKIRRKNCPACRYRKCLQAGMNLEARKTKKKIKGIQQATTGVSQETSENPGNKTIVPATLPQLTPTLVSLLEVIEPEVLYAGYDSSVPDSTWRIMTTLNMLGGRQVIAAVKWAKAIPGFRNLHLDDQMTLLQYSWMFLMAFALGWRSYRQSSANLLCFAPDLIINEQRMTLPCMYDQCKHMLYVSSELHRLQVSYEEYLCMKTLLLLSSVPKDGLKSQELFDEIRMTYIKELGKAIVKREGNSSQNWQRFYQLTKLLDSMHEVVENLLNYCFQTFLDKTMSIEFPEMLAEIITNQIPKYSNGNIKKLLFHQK
Outline: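 Translocation of GR-ED fusion to nuclear EA restores b-gal, read by luminescence after 1 h room-temperature detection. Engineered CHO-K1 biosensor cells, 1,000/well, exposed 2 h at 37 C to titrations up to 46 uM final.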

[7] = biological target: Mitogen-activated protein kinase 10 (Mus musculus) (UniProt Q61831); assay: JNK3 AlphaScreen Assay (AID 530); settings: JNK3 lysate, c-Jun phosphorylation; series mostly up to 57.1 µM;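 note: kinase came from lysate of stimulated human HepG2 cells; signal reports phosphorylation of biotinylated GST-cJun 1-79 at Ser73 with 10 µM ATP; % is set by controls: 0 for no effect and ±100 for the full control effect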
Outline: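 Room-temperature AlphaScreen kinase assay; pre-activated HepG2 lysate as JNK3 source, biotin-GST-cJun(1-79) substrate, 10 uM ATP, compound 15 min preincubation.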

[8] = biological target: 3',5'-cyclic-AMP phosphodiesterase 4B (Homo sapiens) (UniProt Q07343); assay: qHTS Assay for Inhibitors of PDE-IV (AID 607; active = well fitted activation curve with a large enough effect in the main read-out, with a control signal flat, not every such curve was filed as active; note: % of control where 0% means no effect); settings: HEK293 ACTOne CNG channel cells, membrane potential fluorescence; series mostly up to 22.9 µM
Chain of 3',5'-cyclic-AMP phosphodiesterase 4B (Homo sapiens) (Q07343 whole entry, looked up): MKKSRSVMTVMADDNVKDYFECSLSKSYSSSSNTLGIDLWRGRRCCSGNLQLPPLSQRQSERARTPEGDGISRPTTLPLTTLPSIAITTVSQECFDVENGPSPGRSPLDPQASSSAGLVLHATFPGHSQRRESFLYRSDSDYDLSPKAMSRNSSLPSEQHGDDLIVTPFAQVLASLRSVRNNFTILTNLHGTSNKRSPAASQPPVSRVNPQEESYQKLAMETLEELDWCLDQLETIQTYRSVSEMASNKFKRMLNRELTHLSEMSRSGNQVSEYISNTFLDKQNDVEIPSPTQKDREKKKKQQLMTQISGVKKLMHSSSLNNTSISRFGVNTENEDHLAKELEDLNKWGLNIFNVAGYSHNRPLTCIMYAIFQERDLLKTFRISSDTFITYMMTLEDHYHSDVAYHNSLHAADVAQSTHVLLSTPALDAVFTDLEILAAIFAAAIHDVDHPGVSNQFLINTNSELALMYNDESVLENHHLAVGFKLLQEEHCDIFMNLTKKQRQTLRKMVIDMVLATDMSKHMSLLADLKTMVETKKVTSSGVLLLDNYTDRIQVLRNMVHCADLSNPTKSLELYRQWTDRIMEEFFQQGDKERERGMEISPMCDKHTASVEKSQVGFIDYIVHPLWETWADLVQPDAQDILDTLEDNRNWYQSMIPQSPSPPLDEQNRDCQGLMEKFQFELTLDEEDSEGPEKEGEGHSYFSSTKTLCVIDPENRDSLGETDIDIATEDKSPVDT
Outline: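 Live HEK293 cells with a modified cyclic nucleotide-gated (CNG) channel report intracellular cAMP via membrane-potential dye fluorescence (ex 535/em 590 nm). Endogenous PDE-IV was targeted. Compounds were tested at up to 22.9 uM final; RO 20-1724 100 uM served as control.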

[9] = qHTS Assay for Lipid Storage Modulators (AID 1519; calls by dose curve); settings: Drosophila S3 cells, BODIPY lipid droplet/cell ratio, laser cytometry, cells loaded with oleic acid; for activity change, negative = inhibition: at 57.5 µM (top of the series)
Outline: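 Cells seeded at 5,000 per well were treated with compounds over a concentration series and loaded with oleic acid (400 uM, as added). Lipid droplet fluorescence (488 nm excitation, 500-530 nm channel) was read by laser-scanning cytometry and normalized to 20 uM Triacsin C.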

[10] = Primary qHTS for small molecule stabilizers of the endoplasmic reticulum resident proteome: Secreted ER Calcium Modulated Protein (SERCaMP) assay (AID 1508630; active = well fitted inhibition curve with a large enough effect; note: % is set by controls: 0 for no effect and ±100 for the full control effect); settings: SH-SY5Y GLuc-SERCaMP (Gaussia luciferase released on ER calcium loss) secretion, thapsigargin, luminescence; series mostly up to 38.4 µM
Outline: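 GLuc-SERCaMP-expressing SH-SY5Y cells, pretreated 16 h with compound, are challenged with thapsigargin to empty ER calcium stores; after 4 h, coelenterazine is added directly to the medium and luminescence is imaged.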

[11] = measured here: cell count channel max response
[12] = measured here: lipid channel max response

CC(=O)N1CCC2(CCN(Cc3nccs3)CC2)CC1
inactive: Potency [1] > 11.4 µM | activity change, negative = inhibition [2] 3.58% | Potency [3] | activity change, negative = inhibition [4] -2.08% | activity, negative = inhibition [5] 17% | Potency [6] > 46 µM | outcome [7] | Potency [8] | activity change, negative = inhibition [9] -0.294% | Potency [10]
5.77%: max response [9, 12]
3.24%: max response [9, 11]

COCC(=O)N1CCC2(CC1)CN(C(=O)Nc1cccc(C#N)c1)C2
inactive: Potency [1] > 11.4 µM | activity change, negative = inhibition [2] 12.3% | Potency [3] | activity change, negative = inhibition [4] 9.29% | activity, negative = inhibition [5] 11.7% | Potency [6] > 46 µM | outcome [7] | Potency [8] | activity change, negative = inhibition [9] 1.93% | Potency [10]
8.59%: max response [9, 11]
11%: max response [9, 12]

Cn1cccc1C(=O)N1CCC2(CCN(C(=O)Nc3cccc(F)c3)CC2)CC1
inactive: Potency [1] > 11.4 µM | activity change, negative = inhibition [2] -12.6% | Potency [3] | activity change, negative = inhibition [4] 15.8% | activity, negative = inhibition [5] -3.96% | Potency [6] > 46 µM | outcome [7] | Potency [8] | activity change, negative = inhibition [9] 6.54% | Potency [10]
18.2%: max response [9, 11]
25.2%: max response [9, 12]

COCC(=O)N1CCC2(CC1)CCN(C(=O)Nc1ccc(OC)cc1)CC2
20.1%: max response [9, 12]
13.2%: max response [9, 11]
inactive: Potency [1] > 11.4 µM | activity change, negative = inhibition [2] -6.71% | Potency [3] | activity change, negative = inhibition [4] 6.08% | activity, negative = inhibition [5] -0.498% | Potency [6] > 46 µM | outcome [7] | Potency [8] | activity change, negative = inhibition [9] 4.36% | Potency [10]

COC(=O)N1CCC2(CC1)CN(C(=O)Nc1ccccc1)C2
-8.35%: max response [9, 12]
inactive: Potency [1] > 11.4 µM | activity change, negative = inhibition [2] -8.08% | Potency [3] | activity change, negative = inhibition [4] 8.68% | activity, negative = inhibition [5] 1.2% | Potency [6] > 46 µM | outcome [7] | Potency [8] | activity change, negative = inhibition [9] 5.14% | Potency [10]
-14.6%: max response [9, 11]

COC(=O)N1CCC[C@@]2(CCN(C(=O)Nc3cccc(C#N)c3)C2)C1
4.39%: max response [9, 11]
inactive: Potency [1] > 11.4 µM | activity change, negative = inhibition [2] -12.4% | Potency [3] | activity change, negative = inhibition [4] 19.3% | activity, negative = inhibition [5] 6.31% | Potency [6] > 46 µM | outcome [7] | Potency [8] | activity change, negative = inhibition [9] 6.94% | Potency [10]
15.8%: max response [9, 12]

COCC(=O)N1CCC2(CCCN(C(=O)Nc3cccc(F)c3)C2)CC1
inactive: Potency [1] > 11.4 µM | activity change, negative = inhibition [2] -4.55% | Potency [3] | activity change, negative = inhibition [4] 3.84% | activity, negative = inhibition [5] -4.68% | Potency [6] > 46 µM | outcome [7] | Potency [8] | activity change, negative = inhibition [9] 7.2% | Potency [10]
4.52%: max response [9, 11]
14.2%: max response [9, 12]

Reference: PubChem BioAssay (NCATS)
